FMDV inh – foot and mouth disease virus antiviral activity. FMDV antiviral cell-based qHTS. Potency, µM (top dose mostly 57.9 µM), for the others: at the top dose activity change, negative = inhibition, actives largely listed as inhibitors. 410,000 compounds, 1.2% hits; calls by dose curve; tested in HEK293T cells; further: read-out not given here; nearly all actives have a fitted effect of over 45% in size
Lassa entry inh – Lassa virus entry inhibition; Lassa virus pseudotype entry inhibition, cell reporter; Potency, µM (doses to about 37.9 µM), without a hit: at the top dose activity change, negative = inhibition, actives largely listed as inhibitors; 300,000 compounds, 1.2% hits; AID 540256; calls by dose curve; tested in HEK293 cells; further: nearly all actives have a fitted effect of over 50% in size
MARV entry inh – blocks Marburg virus binding to or entry into cells | Potency, µM (highest dose often 37.8 µM), without a hit: at the top dose activity change, negative = inhibition, most hits filed as inhibitors | AID 540276 | Marburg virus pseudotyped entry inhibition, cell reporter | 300,000 compounds, 1.8% hits; calls by dose curve; tested in HEK293 cells
VACV mCherry inh – vaccinia inhibition (mCherry reporter); Vaccinia virus mCherry reporter infection, fluorescence; Potency, µM (doses to about 36.5 µM), for the others: top-dose activity change, negative = inhibition, actives largely listed as inhibitors; 310,000 compounds, 0.63% hits; calls by dose curve; tested in A549 cells; further: nearly all actives have a fitted effect of over 35% in size
VACV Venus inh – vaccinia inhibition (Venus reporter); Potency, µM (series often up to 36.5 µM), for inactives: at the highest dose activity change, negative = inhibition, most hits filed as inhibitors; 330,000 compounds, 0.46% hits; AID 720580; Vaccinia virus Venus reporter expression, fluorescence; calls by dose curve; tested in A549 cells; further: nearly all actives have a fitted effect of over 30% in size
An asterisk follows results filed as active; i = inactive; ? = inconclusive; · = no result shown; [ ] = another dose, or the depositor's remark. In the library only some 3.2% were active in any assay of this set; here they are far more common. On the % scale 0 is the no-effect control and ±100 the full control effect; potency means the concentration at half of the fitted maximal effect.

SMILES | FMDV inh | Lassa entry inh | MARV entry inh | VACV mCherry inh | VACV Venus inh
c1ccc2c(c1)sc[n+]2CCC1CCCCC1 | · | · | · | -7.2% | -5.9%
C/C(=N\NC(=S)NCc1ccccc1)c1ccc(C)o1 | 25.6% | ? | 21.6%[46.1 µM] | ? | -24.8%
Fc1ccc(-c2cnn3c(-c4ccncc4)ccnc23)cc1 | -16.5% | ? | 9.4%[46.1 µM] | i | 0.0%
O=C1C=C(Nc2ccc(F)cc2)c2ccccc2C1=O | ? | ? | ? | ? | -16.9%
CCCCn1c(SCc2nc3ccccc3s2)nc2ccccc2c1=O | ? | 12.3% | -1.2% | -21.1% | -6.5%
c1ccc(-c2nc(N3CCCCCC3)c3ccccc3n2)nc1 | 25.1µM* | 3.98µM* | ? | · | 5.01µM*
COc1cccc(C=NNc2nnc(NN=Cc3cccc(OC)c3OC)c3ccccc23)c1OC | 20µM* | ? | ? | -5.4% | -5.1%
CC(C)C(=O)NC(c1cccc([N+](=O)[O-])c1)c1ccc2cccnc2c1O (stereo not given) | -11.3% | 7.08µM* | ? | ? | 4.47µM*
Cc1nc([N+](=O)[O-])c(Sc2nc3ccccc3n2C)n1Cc1ccccc1 | 25.1µM* | ? | ? | -17.1% | -13.1%
Cc1cc(C)c(S(=O)(=O)Nc2ccc3c4c(cccc24)CC3)c(C)c1 | 5.7% | 1µM* | ? | ? | ?
CCCC(c1nnnn1C(C)(C)CC)N(Cc1ccco1)Cc1cc2ccc(OC)cc2[nH]c1=O (stereo not given) | -13.0% | ? | 12.6µM* | ? | ?
COc1ccc(C(NC(C)=O)c2ccc3cccnc3c2O)cc1OC (stereo not given) | · | · | · | 7.94µM* | ?
CCN=C1NN=C(c2cc(C)n(Cc3ccco3)c2C)CS1 | 0.0794µM* | ? | ? | i | 0.7%
CC(=O)c1ccccc1OCC(O)CN1CCN(CCN2C(=O)c3cccc4cccc(c34)C2=O)CC1 (stereo not given) | 28.2µM* | ? | ? | -20.6% | ?
CC1=Nc2cc(C(=O)NCCc3ccc(Cl)cc3)ccc2Sc2ccc(C)cc21 | -2.1% | ? | 7.94µM* | ? | ?
COc1ccccc1NC(=O)c1ccc(NC(=O)CSc2nncn2C)cc1 | -22.8% | 4.8% | 29.5% | · | ·
O=C(Nc1ccc(OC(F)F)c(Cl)c1)C(c1ccccc1)c1ccccc1 | 39.8µM* | · | · | · | ·
NC(=O)c1ccc(-c2nc(-c3ccc4c(c3)OCO4)c(-c3ccccn3)[nH]2)cc1 | -4.3% | 6.28µM* | · | · | ·
CCOc1ccc(Br)cc1CNCCSc1nnnn1-c1ccccc1 | 0.0% | -5.5%[46.1 µM] | 7.2%[46.1 µM] | -2.3% | 6.9%
CCN1CN(Cc2ccco2)CNC1=S | 10.6% | ? | 22.7% | -16.2% | -10.7%
C/C(=C1/C=Nc2ccccc21)c1ccc(N(C)C)cc1 | · | · | · | 20.4% | -14.5%
Cc1csc(NC(=O)c2cnc3ccccc3n2)n1 | ? | ? | 5.62µM* | 3.1% | 7.7%
CCC1CCCCN1C(=O)Cn1c(=O)n(-c2ccc(Cl)c(Cl)c2)c(=O)c2c(C)c(C(=O)N(C)C)sc21 (stereo not given) | -6.1% | -11.0%[46.1 µM] | · | -1.2% | -6.4%
Cc1ccc(/C=C/C2=NN(Cc3ccc(Cl)c(Cl)c3)C(=O)CC2)cc1 | -8.8% | -14.5% | 29.6% | · | -4.8%
COc1cccc(/C=N/Nc2nc3ccccc3n3cnnc23)c1 | -15.9% | 0.5% | ? | -5.5% | 1.2%
SMILES | FMDV inh | Lassa entry inh | MARV entry inh | VACV mCherry inh | VACV Venus inh
COc1ccc(NC(=O)N2CCCc3ccccc32)c(OC)c1 | -0.7% | ? | 14.4%[46.1 µM] | ? | -13.8%
CC1C(=O)OC(c2ccc(Cl)cc2)C(C)(C)C1=O (stereo not given) | -5.0% | 10.7% | ? | -15.6% | -12.1%
O=C1/C(=C/c2cccnc2)SC(=S)N1C1CCS(=O)(=O)C1 (stereo not given) | 14.1µM* | ? | ? | -10.2% | 1.7%
O=c1[nH]c(CSc2nc3ccccc3[nH]2)nc2c1cnn2-c1ccccc1 | 22.4µM* | ? | ? | ? | -29.2%
COc1ccc(-c2noc(CNC(=O)COc3cccc(C)c3C)n2)cc1 | -15.8% | ? | 1.0%[46.1 µM] | -8.2% | -4.9%
CCc1cccc(NC(=O)C(CC)n2nc(C)c3sc4ccccc4c3c2=O)c1 (stereo not given) | -20.6% | -0.6%[46.1 µM] | ? | i | -17.2%
CCCn1c(C)nc2c(c1=O)c1nc3ccccc3nc1n2CCC1=CCCCC1 | ? | ? | 23.1µM* | · | ·
CCc1cc2c(nc1CC)CCN(CC/C(C)=N/O[C@H](C)c1cn([C@H](CO)Cc3ccccc3)nn1)C2 | · | · | -27.1%[14.2 µM] | · | ·
COc1cc2c(c(OC)c1OC)C(c1ccccc1)(c1ccccc1)CC2NC(=O)C(F)(F)F (stereo not given) | · | · | -9.6%[14.2 µM] | · | ·
COc1ccc(CCNC(=O)c2ccc3c(c2)N(Cc2ccc(F)cc2)CCS3)c(OC)c1 | -16.4% | -29.8%[46.1 µM] | 7.94µM* | -8.6% | -15.2%
Cn1cnc([N+](=O)[O-])c1S(=O)(=O)Nc1ccccc1 | 22.4µM* | -14.2%[46.1 µM] | -0.4%[46.1 µM] | i | -22.0%
COc1ccc(C2CC(=O)Nc3c2c(=O)[nH]c2nc4ccccc4n32)cc1 (stereo not given) | -19.8% | 13.6%[46.1 µM] | 1.3%[46.1 µM] | 16.1% | 19.0%
COC(=O)c1ccc2c(c1C(=O)OC)CN(S(=O)(=O)C(C)(C)C)[C@@H]2CCO | -7.7% | · | · | 14.6% | -11.4%
CCOc1cc(CNCCO)cc(Br)c1OCc1ccccc1Cl | 12.6µM* | ? | 15.8µM* | -9.3%[1.46 µM] | 10µM*
COc1cc(/C=N/N2C(=O)C3C4c5ccccc5C(c5ccccc54)C3C2=O)ccc1O (stereo not given) | -12.9% | 12.6µM* | ? | -4.5% | -11.9%
Nc1nc(=O)n(C2CC(O)C(CO)O2)cc1F (stereo not given) | 8.3% | ? | ? | ? | ?
CCOc1ccc(-c2nonc2NC(=O)c2oc3c(C)c(C)ccc3c2C)cc1OCC | -15.0% | 2.2%[46.1 µM] | -12.1%[46.1 µM] | -14.1% | -14.8%
CSc1ccc(/C=C/C(=O)c2c(O)cc(C)oc2=O)cc1 | -29.6% | -26.5%[46.1 µM] | 8.5%[46.1 µM] | 17.2% | 33.9%
CC(=O)N1c2ccccc2N=C(c2ccc3c(c2)OCO3)C1C(=O)NCc1ccccc1 (stereo not given) | 26.4% | · | · | -22.1% | -9.6%
COC(=O)CC=C[C@@H](C)[C@@H](C=NOC[C@@H](O)[C@H]1O[C@@H]2OC(C)(C)O[C@H]2[C@@H]1O)OC | · | ? | 21.9%[14.2 µM] | · | ·
C=C(C)Cn1c(N2CCN(c3ccc(OC)cc3)CC2)nc2c1c(=O)n(C)c(=O)n2C | 28.2µM* | ? | ? | -14.3% | -22.1%
CC1CCCCC1S(=O)C1=C(C(=O)O)CCCC1 (stereo not given) | · | · | 6.8%[46.1 µM] | · | ·
Cc1cccc2c1-c1sc(C(=O)Nc3ccccc3N3CCN(C)CC3)cc1CO2 | ? | ? | 15.8µM* | -18.7% | -23.8%
CCOC(=O)[C@@H](C)c1nc2ccccc2[nH]c1=O | · | · | 7.5% | · | ·
Fc1cccc(COc2ccc(Nc3ncnc4sc(-c5cccs5)cc34)cc2Cl)c1 | · | 15.8µM* | · | · | ·
